Source: PubChem BioAssay (Tox21)
Results filed as inconclusive are left out. The source made the active and inactive calls. Unless noted, the call rests on the fitted dose curve; in most records, active means well fitted curve in the direction sought with a large enough effect in the repeat runs; inconclusive means weak or mixed curves; inactive means no such curve, though single readings can be large; an effect the other way counts as inactive or inconclusive.

Key:
[1] = qHTS assay to identify small molecule antagonists of the estrogen related receptor (ERR) signaling pathway from Tox21 library - cell viability counter screen (AID 1224834); further: nearly all actives have a fitted effect of over 30% in size
Outline: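 Fluorescence from CellTiter-Fluor gives the viability read-out, taken 30 min after reagent addition. Before that, ERR cells seeded 6 h earlier were incubated with compounds for 17.5 h at 37 C.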

[2] = qHTS assay to identify small molecule agonists of the constitutive androstane receptor (CAR) signaling pathway - cell viability counter screen (AID 1224836); further: nearly all actives have a fitted effect of over 45% in size
Outline: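 HepG2 cells stably carrying hCAR and a CYP2B6-2.2kb reporter were plated 4 h, then given compounds at 15 concentrations plus PK11195 (final 0.75 uM). After 23 h at 37 C, viability was read by CellTiter-Fluor fluorescence.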

[3] = qHTS assay to identify small molecule antagonists of the constitutive androstane receptor (CAR) signaling pathway - cell viability counter screen (AID 1224837); further: nearly all actives have a fitted effect of over 45% in size
Outline: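 HepG2-CYP2B6-hCAR cells, 2500/well, 4 hr pre-incubation; compound titration, 15 conc.; CITCO 50 nM final; 23 hr, 37 C/5% CO2; CellTiter-Fluor, fluorescence intensity.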

[4] = molecular target: Nuclear receptor subfamily 1 group I member 3 (Homo sapiens) (UniProt Q14994); assay: qHTS assay to identify small molecule antagonists of the constitutive androstane receptor (CAR) signaling pathway (AID 1224838); further: nearly all actives have a fitted effect of over 40% in size
Outline: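 HepG2-CYP2B6-hCAR cells; 4 h pre-incubation; cpd (15 conc) + CITCO 50 nM final; 24 h, 37 C/5% CO2; ONE-Glo, luminescence.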

[5] = molecular target: Nuclear receptor subfamily 1 group I member 3 (Homo sapiens) (UniProt Q14994); assay: qHTS assay to identify small molecule agonists of the constitutive androstane receptor (CAR) signaling pathway (AID 1224839);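 further: HepG2 cells stably carrying human CAR and a CYP2B6 luciferase reporter; nearly all actives have a fitted effect of over 15% in size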
Outline: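 HepG2 cells stably expressing hCAR and a CYP2B6-2.2kb luciferase reporter were treated with compounds at 15 concentrations plus 0.75 uM PK11195 (final) for 24 h at 37 C; luminescence was read after ONE-Glo addition.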

[6] = qHTS assay to identify small molecule antagonists of the estrogen related receptor signaling pathway with the pleiotropic PPARgamma coactivator (PGC) from Tox21 10K library - cell viability counter screen (AID 1224840; active means well fitted cell-killing curve with a large enough effect in the repeat runs, not every such curve was filed as active; further: nearly all actives have a fitted effect of over 40% in size)
Outline: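 PGC/ERR cells, 2,000/well; 6 h pre-incubation 37 C/5% CO2; cpd in DMSO via pin tool; 17.5 h 37 C; CellTiter-Fluor, 30 min; fluorescence.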

[7] = qHTS assay to identify small molecule antagonists of the estrogen related receptor signaling pathway with the pleiotropic PPARgamma coactivator (PGC) from Tox21 10K library (AID 1224841; call rule not given here; further: actives are mostly falling curves and most rising ones were filed inactive; nearly all actives have a fitted effect of over 50% in size)
Outline: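 PGC/ERR cell line, 2,000 cells/well; 6 h pre-incubation 37 C/5% CO2; compounds (DMSO) pinned in; 18 h, 37 C; One-Glo, 30 min RT; luminescence.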

[8] = qHTS assay to identify small molecule agonists of the estrogen related receptor signaling pathway with the pleiotropic PPARgamma coactivator (PGC) from Tox21 10K library (AID 1224842); further: nearly all actives have a fitted effect of over 15% in size
Outline: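 PGC/ERR reporter cell line, 2,000 cells per well, incubated 6 h at 37 C before 23 nL compound in DMSO was added. After 18 h at 37 C, One-Glo luminescence read following 30 min at room temperature.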

[9] = molecular target: Thyrotropin receptor (Homo sapiens) (UniProt P16473); assay: qHTS assay to identify small molecule agonists of the thyroid stimulating hormone receptor (TSHR) signaling pathway (AID 1224843; calls by dose curve; further: nearly all actives have a fitted effect of over 45% in size)
Outline: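 TSHR-HEK293 cells in agonist mode, 30 min room-temperature step, then cAMP measured by competitive HTRF (cAMP-d2 with anti-cAMP cryptate) after 1 h at room temperature. Tested at 15 concentrations in triplicate.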

[10] = qHTS assay to identify small molecule agonists of H2AX (AID 1224845; active means well fitted activation curve with a large enough effect in the signal ratio in the repeat runs, not every such curve was filed as active; the % refers to the signal ratio)
Outline: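 Wild-type CHO-K1 cells, plated overnight, exposed 3hr at 37C to 15 concentrations (0.76% DMSO final). Lysed, then HTRF anti-pH2AX (S139) cryptate and anti-H2AX-d2 antibodies, 24 hr room temperature; 665/620 nm emission read.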

[11] = qHTS assay to identify small molecule agonists of the hypoxia (HIF-1) signaling pathway (AID 1224846; active means well fitted activation curve with a large enough effect in the signal ratio in the repeat runs, not every such curve was filed as active; the % refers to the signal ratio)
Outline: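 Cell line: CellSensor HRE-bla ME-180; 2,000 cells/well; 0.5% dialyzed FBS; 5 h preincubation; DMSO compound pin transfer; 17 h, 37C, 5% CO2; CCF4-AM added; bla FRET signal scored for activation.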

[12] = qHTS assay to identify small molecule agonists of H2AX - cell viability counter screen (AID 1224847; calls by dose curve; further: top concentration of the series differs between compounds; nearly all actives have a fitted effect of over 30% in size)
Outline: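 Wild-type CHO-K1 cells (10% FBS medium) were plated overnight at 37C, exposed to compounds at 15 concentrations for 3 hr at 37C (0.76% DMSO final), and viability was read as CellTiter-Glo luminescence after 30 min at room temperature.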

[13] = qHTS assay to identify small molecule antagonists of the estrogen related receptor (ERR) signaling pathway from Tox21 library (AID 1224848); further: nearly all actives have a fitted effect of over 50% in size
Outline: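 ERR reporter cell line (from NTP) seeded 2,000 cells/well, rested 6 h at 37 C/5% CO2, then pin-dosed with compounds in DMSO. After 18 h at 37 C, ONE-Glo added; luminescence read after 30 min at room temperature.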

[14] = qHTS assay to identify small molecule agonists of the estrogen related receptor (ERR) signaling pathway from Tox21 library (AID 1224849; calls by dose curve; further: nearly all actives have a fitted effect of over 15% in size); conditions: ERR reporter cell line, ONE-Glo luciferase, 18 h; at 92.4 µM (top of the series) unless noted
Outline: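 ERR cells, 6 h pre-incubation 37 C/5% CO2; cpd in DMSO pinned; 18 h 37 C; ONE-Glo added, 30 min RT; luminescence read. Agonist mode, qHTS.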

[15] = qHTS RealTime-Glo MT Cell Viability Assay in HepG2 cells - 24 hour (AID 1224867); further: nearly all actives have a fitted effect of over 50% in size
Outline: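 Cell number in HepG2 cultures estimated from NanoLuc luminescence generated by metabolic reduction of a prosubstrate by living cells. The homogeneous, nonlytic format allowed repeated reads at 0, 8, 16, 24, 32 and 40 h of compound exposure.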

[16] = qHTS RealTime-Glo MT Cell Viability Assay in HEK293 cells - 32 hour (AID 1224868); further: top concentration of the series differs between compounds; nearly all actives have a fitted effect of over 50% in size
Outline: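 Homogeneous bioluminescent viability format in HEK293 cells (600 cells/well). Following 5 h at 37 C/5% CO2, 23 nL compound was pintooled; the signal was measured repeatedly during 40 h incubation.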

[17] = A CellTox Green Cytotoxicity Assay to monitor cytotoxicity in HEK293 cells - 0 hour (AID 1224869); further: nearly all actives have a fitted effect of over 50% in size
Outline: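 Nonlytic real-time cytotoxicity: HEK293 + CellTox Green reagent plated, 5 h preincubation, pintool compound addition (23 nL in DMSO), 37 C for 40 h, fluorescence measured at successive time points.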

[18] = qHTS assay to identify small molecule agonists of the hypoxia (HIF-1) signaling pathway - cell viability counter screen (AID 1224844; calls by dose curve; further: nearly all actives have a fitted effect of over 50% in size)
Outline: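 ME-180 HRE-bla cells, 2,000/well, 0.5% dialyzed FBS; 5 hr settle, 17 hr compound at 37C/5% CO2; CCF4-AM reporter read first, then CellTiter-Glo luminescence after 30 min RT.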
On the % scale 0 is the no-effect control and ±100 the full control effect.

Chain of Thyrotropin receptor (Homo sapiens) (P16473 whole entry, looked up): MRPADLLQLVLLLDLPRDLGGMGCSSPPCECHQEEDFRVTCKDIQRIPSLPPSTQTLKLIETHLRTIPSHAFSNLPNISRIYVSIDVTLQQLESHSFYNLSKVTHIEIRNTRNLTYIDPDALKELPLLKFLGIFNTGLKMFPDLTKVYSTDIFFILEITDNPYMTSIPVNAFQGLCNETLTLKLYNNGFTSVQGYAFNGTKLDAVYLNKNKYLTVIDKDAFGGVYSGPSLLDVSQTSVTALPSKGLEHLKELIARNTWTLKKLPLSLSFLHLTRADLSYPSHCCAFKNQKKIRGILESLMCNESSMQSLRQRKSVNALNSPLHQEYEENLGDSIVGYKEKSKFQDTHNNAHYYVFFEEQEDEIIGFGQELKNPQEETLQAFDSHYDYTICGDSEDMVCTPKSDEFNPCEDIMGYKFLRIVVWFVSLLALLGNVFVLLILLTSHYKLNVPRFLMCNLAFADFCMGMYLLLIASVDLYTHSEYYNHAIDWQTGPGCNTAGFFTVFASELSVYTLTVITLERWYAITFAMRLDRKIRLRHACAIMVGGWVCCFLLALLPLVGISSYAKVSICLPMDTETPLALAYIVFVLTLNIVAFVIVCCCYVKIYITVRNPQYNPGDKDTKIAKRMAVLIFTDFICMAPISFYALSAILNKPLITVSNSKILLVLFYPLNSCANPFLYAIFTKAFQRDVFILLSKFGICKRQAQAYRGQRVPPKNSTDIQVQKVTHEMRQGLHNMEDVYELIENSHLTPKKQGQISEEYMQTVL
Chain of Nuclear receptor subfamily 1 group I member 3 (Homo sapiens) (Q14994 whole entry, looked up): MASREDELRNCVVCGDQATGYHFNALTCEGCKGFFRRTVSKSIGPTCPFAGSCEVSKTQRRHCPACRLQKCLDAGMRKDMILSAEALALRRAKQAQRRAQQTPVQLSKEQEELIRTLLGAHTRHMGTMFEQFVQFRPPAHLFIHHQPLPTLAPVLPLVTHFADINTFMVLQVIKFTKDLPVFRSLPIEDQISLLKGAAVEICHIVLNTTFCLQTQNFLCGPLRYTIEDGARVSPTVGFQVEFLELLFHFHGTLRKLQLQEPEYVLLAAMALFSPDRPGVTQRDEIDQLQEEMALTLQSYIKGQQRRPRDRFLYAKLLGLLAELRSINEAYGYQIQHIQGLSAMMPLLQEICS

CCCc1cc(C(N)=S)ccn1
inactive: Potency [1] | Potency [2] | Potency [3] | Potency [4] | Potency [5] | Potency [6] | Potency [7] | outcome [8] | Potency [9] | outcome [10] | outcome [11] | Potency [12] | Potency [13] | activity change, positive = activation [14] -6.09% [at 42.5 µM] | Potency [15] | Potency [16] | Potency [17]

NCCc1cnc[nH]1
inactive: Potency [1] | Potency [2] | Potency [3] | Potency [6] | Potency [9] | Potency [18] | outcome [10] | Potency [12] | Potency [15] | Potency [17]

CCN1CCC[C@H]1CNC(=O)c1c(O)c(Cl)cc(Cl)c1OC
inactive: Potency [1] | Potency [2] | Potency [3] | Potency [4] | Potency [5] | Potency [6] | Potency [9] | Potency [18] | outcome [10] | Potency [12] | Potency [15] | Potency [16] | Potency [17]

OC(CCN1CCCCC1)(c1ccccc1)C1CC2C=CC1C2 (configuration not stated)
inactive: Potency [1] | Potency [2] | Potency [3] | Potency [4] | Potency [5] | Potency [6] | Potency [18] | outcome [10] | outcome [11] | Potency [12] | Potency [15] | Potency [16] | Potency [17]

CCOC(=O)CCC(C)=O
inactive: Potency [1] | Potency [2] | Potency [3] | Potency [5] | Potency [6] | Potency [7] | outcome [8] | Potency [18] | outcome [10] | outcome [11] | Potency [12] | Potency [13] | activity change, positive = activation [14] 4.77% | Potency [15] | Potency [16] | Potency [17]

CCCCC(CC)COC(=O)c1ccccc1O (configuration not stated)
inactive: Potency [1] | Potency [2] | Potency [3] | Potency [4] | Potency [5] | Potency [6] | Potency [7] | outcome [8] | Potency [9] | Potency [18] | outcome [10] | outcome [11] | Potency [12] | Potency [13] | activity change, positive = activation [14] 5.6% [at 42.5 µM] | Potency [15] | Potency [16] | Potency [17]
